# Laboratory results published in ChEMBL document CHEMBL3988442, “University of Dundee, Small-Polar-MMV Screening Library” (2021).
# Among all 48,000 compounds or so, about 13,000 (27%) showed an effect of 50% or more. Some of the results follow.
# Test system: Wolbachia pipientis
# Assay: Anti-Wolbachia Cell-Based Screen
# Assay type: functional
# Set-up: scale not given: in the data most compounds retested in dose-response had high values
# Details: 5 µM
row,Compound,Percent Effect [%]
1,CN(Cc1nc(N2CCCC2)ncc1-c1ccncc1)C(=O)C(C)(C)C.Cl,94.15
2,CC1CCN(CC2(O)CCCN(Cc3cccc(F)c3F)C2=O)CC1 (configuration not stated),-9.136
3,CCC(C)C(=O)Nc1ccc(CCN2CCOCC2)cc1 (configuration not stated),92.28
4,COC[C@@]12CCO[C@@H]1CCN(C(=O)COc1ccccc1OC)C2,3.153
5,Cn1cccc1C(=O)NCc1cnc2n1CCN(CC1CC1)C2.O=C(O)C(F)(F)F,-11
6,Cc1cccc(-n2c(C)cc(C(=O)N3CCn4c(C)nnc4C3)c2C)c1,1.537
7,OCCN1CCN(Cc2cc(Cl)cc3cccnc23)CC1,0.645
8,CCn1cncc1CN1CCc2nc3sccc3c(=O)n2CC1,89.02
9,Cc1noc(C)c1CN1CCC(NC(=O)OC(C)(C)C)CC1,-1.462
10,O=C(O)C(F)(F)F.O=C(O)C(F)(F)F.O=C(c1cccnc1)N1Cc2nccn2CC(COc2cccnc2)C1 (configuration not stated),111
11,FC(F)(F)c1cc(C2CCCN(c3cnccn3)C2)n2ccnc2n1 (configuration not stated),112.2
12,CC(=O)NCCCSC1CCCN(c2ccccc2F)C1=O (configuration not stated),-23.33
13,COCCN1CCC2(CCN(C(=O)c3ccc(F)cc3)CC2)C1=O,82.71
14,Cc1ccc(N2CCCC3(COCCN(c4ccccn4)C3)C2)nn1.O=C(O)C(F)(F)F (configuration not stated),88.94
15,COCCc1noc(CNCC2CCCN2c2cccnn2)n1 (configuration not stated),10.85
16,CN(C)CC1(O)CCN(C(=O)c2cnc(CN3CCCC3)s2)C1 (configuration not stated),-12.27
17,CSc1ccsc1C(=O)N1CCN(CC(C)(C)O)CC1,6.232
18,COCc1nc(C(=O)N2CCCC2c2noc(C(C)C)n2)cs1 (configuration not stated),-1.506
19,COc1cccc(S(=O)(=O)NC(=O)CC2CCCC2)c1,9.946
20,COCC1CN(Cc2ccc(C)o2)Cc2nnn(C)c21.O=C(O)C(F)(F)F (configuration not stated),3.893
21,O=C(c1ccco1)N(CC(F)(F)F)C1CCCOC1 (configuration not stated),-12.11
22,CN(C)C(=O)c1c[nH]nc1C1CCN(S(=O)(=O)c2ccc(Cl)cc2)CC1,131.9
23,COc1ccc(Cl)cc1NC(=O)N(C)CC(O)COCCOC(C)C (configuration not stated),-8.214
24,O=C1O[C@@H]2CN(Cc3cccnc3)C[C@@H]2N1CCCN1CCOCC1,7.451
25,CN(C)c1cccc(C(=O)Nc2cnn(Cc3ccncc3)c2)c1,11.2
26,CCC(=O)N1CCC(O)(c2ncc(OC)nc2OC)CC1,-0.9107

row,Compound,Percent Effect [%]
1,CC(C)N(C)C(=O)CN1CCCC(c2ccc(C(=O)O)cc2)C1 (configuration not stated),0.2821
2,O=C(Nc1cccn(CC(F)(F)F)c1=O)c1ccc(F)cc1,7.272
3,O=S(=O)(CC1CCOCC1)NCc1ccnc(O)c1,1.758
4,CS(=O)(=O)NCCCNCc1cc(F)ccc1Br,85.45
5,Cc1cnn(CC2CN(CC(=O)N3CCc4ccccc43)CCO2)c1 (configuration not stated),-2.09
6,Cn1c(=O)n(C)c2nc(Cl)c(CC(=O)c3ccccc3)n2c1=O,119.1
7,Cc1csc(CN(C)C(C)C(=O)N2CCc3ccccc3C2)n1 (configuration not stated),7.72
8,CNC(=O)[C@H]1C[C@@H]2CN(S(=O)(=O)c3ccc(C)cc3)C[C@@H]2N1C.O=C(O)C(F)(F)F,-6.65
9,CNC(=O)c1cn2cc(-c3ccccc3Cl)n(CC=C(C)C)c(=O)c2n1,16.22
10,O=C(NCCNc1cnccn1)N1CCN(c2nccs2)CC1,115.8
11,COc1ccc(CC(C)Nc2cccc(SC)c2)cc1 (configuration not stated),111.5
12,CC(C)N(C)S(=O)(=O)NCc1cccnc1N(C)C,34.56
13,CC(C)Cc1noc(CN2CCN(CCOc3ccc(Cl)cc3)CC2)n1,-9.815
14,COc1cc(C)nc(N2CCN(C(=O)CCc3nccs3)CC2)n1,-2.127
15,FCCOc1cccc(NCc2c[nH]nc2-c2cccnc2)c1,-17.01
16,O=C(NC1CCC1)[C@H]1CCS(=O)(=O)[C@@H]2CN(CCc3ccccc3)C[C@H]12.O=C(O)C(F)(F)F,0.08141
17,CCCc1c(C(=O)N2CCN(c3nccc(OC)n3)CC2)cnn1C,3.097
18,Cc1ccc(-c2cccc(N3CCC(NC4CCOCC4)CC3)c2)cc1,106.4
19,COCCN1CCCC(O)(CN2CCN(Cc3ccncc3)CC2)C1=O (configuration not stated),-1.626
20,CC(NC(=O)c1cccnc1N(C)C)c1ccccc1Cl (configuration not stated),5.567
21,COc1ccccc1-n1nc(CC(C)C)nc1CSc1nnc(N)s1,106.5
22,CCC(=O)N1CCc2nc3cc(OC)c(OC)cc3c(=O)n2CC1,-9.574
23,COCCCC(=O)N1CCC(Nc2cccnn2)CC1,100.5
24,Cc1nc(CNc2ncc(Br)cn2)n[nH]1,-4.306
25,CSc1cccc(CN2CCC(CCC(=O)NCCN(C)C)CC2)c1,-5.054
26,CN1CCN(S(=O)(=O)c2cccc(S(=O)(=O)C3CCS(=O)(=O)C3)c2)CC1 (configuration not stated),83.09

row,Compound,Percent Effect [%]
1,Oc1nnc(-c2cccs2)c2sc(N3CCCCC3)nc12,11
2,Cc1cc(C(=O)N2CCCC(N3CCNC3=O)C2)nn1C(C)(C)C (configuration not stated),-5.29
3,CCOc1ccc(NS(=O)(=O)c2cc(C)c(C(=O)O)s2)c(C)c1,5.769
4,CCOCCN1CCN(Cc2nc(C)no2)CC1CC (configuration not stated),-13.77
5,CCOCC(=O)NCCCn1ccnc1-c1ccccc1,90.19
6,CS(=O)(=O)N1C[C@@H]2CC[C@H](C1)N(C(=O)Cn1ccc3ccccc31)C2,-4.366
7,COc1ccccc1C(=O)N1CC2(COC(C)(C)OC2)C1,-9.843
8,COc1ccc(CN2CC[C@@H](O)[C@@H]2Cc2ccccc2)cc1.O=C(O)C(F)(F)F,17.99
9,COc1ccc(-n2ccc(C(=O)N(C)C(C)C3(C)CC3)n2)cc1 (configuration not stated),114.7
10,CCc1ccsc1C(=O)N1CCN(C(=O)c2ccc(C)o2)CC1,-4.902
11,O=S1(=O)NCC2(CCCN(Cc3cccnc3)C2)Oc2ncccc21 (configuration not stated),131.9
12,O=C(Nc1cnn(-c2ccccc2Cl)c1)N[C@@H]1C=C[C@H](CO)C1,-14.17
13,Cc1ccc(NC2CCN(C(=O)c3n[nH]c4ccccc34)CC2)nn1,-3.019
14,CCCn1cnnc1CNC(=O)C1COc2c(cccc2OC)C1 (configuration not stated),-10.56
15,COc1ccc(S(=O)(=O)NCC(C)(O)c2cccs2)cc1Cl (configuration not stated),0.9761
16,COc1cccc(C(C(=O)O)N2CCCN(C3CCCC3)CC2)c1OC (configuration not stated),17.91
17,CO[C@@H]1CO[C@@]2(CCN(C(=O)COc3ccccc3C)C2)C1,-3.612
18,CC(C)Nc1nc2c(cc1C(=O)O)CCN(Cc1ccsc1)CC2.O=C(O)C(F)(F)F.O=C(O)C(F)(F)F,98.93
19,O=C1NCCCCC1NC(=O)C1(Oc2ccc(Cl)cc2)CCNCC1 (configuration not stated),4.291
20,CN1CCC/C1=N\S(=O)(=O)c1ccc(NC(=O)c2ccc(Cl)cc2)cc1,101.2
21,CC(C)C(NC(=O)c1ccc(=O)[nH]c1)c1nnc2n1CCNCC2 (configuration not stated),5.765
22,Cc1cc(C2CCCN2C(=O)NCc2ccccn2)on1 (configuration not stated),-32.12
23,CC(=O)N1CC2(CCN(Cc3ccc(Cl)cc3)CC2)Cc2ccccc21,118.6
24,COc1c(C(=O)NC(C)CC(=O)c2cccs2)c(C)nn1C (configuration not stated),88.78
25,Cc1noc(Cl)c1CCC(=O)N1CCC(Nc2cccnn2)CC1,97.17
26,O=C(CCc1nccs1)N1CCN(c2ccc(Cl)cn2)CC1,142.1

row,Compound,Percent Effect [%]
1,CC(C)N1CCC(Cc2cncc(-c3cccc(C(=O)O)c3)n2)CC1,108.9
2,CC(C)N(Cc1cccnc1)C(=O)CCSc1ccc(C#N)cc1,-11.64
3,CCn1cc(-c2c(C)c(C3CCOC(C)(C)C3)nc(N)c2C#N)cn1 (configuration not stated),115.2
4,Cc1nc(C2CCCN(C(=O)C3=NN(C(C)C)C(=O)CC3)C2)no1 (configuration not stated),-5.623
5,O=C(CSc1ccc(F)c(F)c1)NS(=O)(=O)c1ccc2c(c1)OCCO2,-0.1688
6,CCOc1ncnc2c1CCN(S(=O)(=O)CC)CC2,-16.86
7,CCc1cc(C(=O)NCC2CCN(Cc3cccc(C)n3)C2)on1 (configuration not stated),1.32
8,Cc1nc2cc(C3CCCCN3C(=O)C3CC3)nn2c(O)c1C (configuration not stated),136.9
9,Cn1cc(C(=O)N[C@H]2CN(S(C)(=O)=O)[C@@H]3CCCO[C@H]23)cn1,0.3212
10,CN(Cc1csc(-c2cccs2)n1)Cc1ncccc1C(=O)O,6.204
11,CC1(C(=O)N2CCC(n3cc(C4(O)CCCC4)nn3)CC2)CCCCC1,-2.498
12,Cc1cc(CN2CCCC2c2noc(C)n2)no1 (configuration not stated),-4.781
13,CC(C)NC(=O)[C@@H]1C[C@H](N)CN1C(=O)c1cc2c([nH]c1=O)CCCC2,1.783
14,Cn1cccc1C(=O)N1CC[C@H]2[C@H](CO[C@H]2CNS(C)(=O)=O)C1,-6.617
15,Clc1ccc(N2CCC(C3CCN(Cc4cccnc4)CC3)C2)nc1 (configuration not stated),4.175
16,O=C(COC1CCCC1)N1CCCN(c2ncccn2)CC1,-14.8
17,CCNC(=O)[C@@H]1C[C@@H](N)CN1Cc1ccc(Sc2ccc(C)cc2)o1,5.501
18,CCS(=O)(=O)c1ccc2oc([C@H]3CCN(Cc4cccnc4)C3)nc2c1,-5.049
19,OC(CN1CCCc2ccc(F)cc21)Cn1cccn1 (configuration not stated),-5.11
20,COc1ccc(OC)c(-n2cnnc2COC(C)C)c1,-1.207
21,Cc1cc(CNC(=O)N2CCN(C(C)c3cccnc3)CC2)c(C)o1 (configuration not stated),-1.868
22,CCC(C)(C)C(=O)N1CCN(C2=NCC(C)S2)CC1 (configuration not stated),-0.6002
23,CCOC(=O)CC1CCCCN1C(=O)CCc1cc(Cl)no1 (configuration not stated),-3.772
24,O=C(CCc1ccccc1)N1CCC(c2n[nH]c(C3CC3)n2)CC1,-4.114
